From PubChem BioAssay
Activity calls are given as the source filed them.

Columns and labels:
[1] = tested on: Plasmodium falciparum Sir2 (PF13_0152, Sir2A); test: pfSir2 binders on small-molecule microarrays, primary screen, biochemical, small-molecule microarray, 635 nm fluorescence (AID 1098); conditions: small-molecule microarray binding, fluorescence 635 nm; higher = more signal;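 further: score merges spot fluorescence intensity with its signal-to-noise ratio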
[2] = small-molecule microarray binders of probe aDKK1, primary screen, biochemical, biotinylated probe, 635/667 nm fluorescence (AID 1099); conditions: higher = more signal;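 further: score merges 667nm spot fluorescence with signal to noise across triplicate slides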
[3] = small-molecule microarray binders of probe aCHRDL2, primary screen, biochemical, biotinylated probe, 635/667 nm fluorescence (AID 1100); conditions: higher = more signal
[4] = splicing luciferase reporter signal modulators, primary screen, spliceosome inhibition project, cell-based, HEK293, splice +/- reporter (AID 1101); conditions: luminescence, 24 h, higher = more signal, called active from +8 up or from −8 down;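 further: HEK293 cells carrying a splicing-competent luciferase reporter gene; test concentration not given here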
[5] = molecular target: Fibroblast growth factor 10 (Homo sapiens) (UniProt O15520); test: FGF10 binders on small-molecule microarrays, primary screen, biochemical, small-molecule microarray, 635 nm fluorescence (AID 1102); conditions: FGF10 binding, fluorescence 635 nm, higher = more signal
[6] = tested on: glycogen synthase kinase-3 (GSK3A per assay name; protocol says GSK3B); test: GSK3 binders on small-molecule microarrays, primary screen, biochemical, small-molecule microarray, 635 nm fluorescence, GSK3A (AID 1103); conditions: small-molecule microarray binding, fluorescence 635 nm; higher = more signal; further: the record names both GSK3A and GSK3B
[7] = molecular target: Epidermal growth factor receptor (Homo sapiens) (UniProt P00533); test: EGFR binders on small-molecule microarrays, primary screen, biochemical, small-molecule microarray, 635 nm fluorescence (AID 1104); conditions: EGFR binding, higher = more signal;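 further: score merges 667 nm emission intensity with spot signal to noise over triplicate slides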
[8] = molecular target: Follistatin-related protein 3 (Homo sapiens) (UniProt O95633); test: FSTL3 binders on small-molecule microarrays, primary screen, biochemical, small-molecule microarray, 635 nm fluorescence (AID 1105); conditions: FSTL3 binding, higher = more signal;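 further: score merges emission near 667 nm and signal to noise per printed spot across three slides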
[9] = molecular target: Dickkopf-related protein 1 (Homo sapiens) (UniProt O94907); test: DKK1 binders on small-molecule microarrays, primary screen, biochemical, small-molecule microarray, 635 nm fluorescence scan (AID 1106); conditions: DKK1 binding, higher = more signal;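 further: score merges emission near 667 nm with signal to noise over three replicate slides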
[10] = tested on: Inhibin beta A chain (activin A); test: INHBA (activin A) binders on microarrays, primary screen, biochemical, small-molecule microarray, 635 nm fluorescence scan (AID 1107); conditions: small-molecule microarray binding, higher = more signal;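 further: mouse activin A protein probed at 4.33 µg/mL on printed slides; score merges bound-protein fluorescence near 667 nm with spot signal-to-noise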
[11] = tested on: Human papillomavirus type 1a protein E7 (residues 44-93); test: HPV1a E7 fragment binders on microarrays, primary screen, biochemical, small-molecule microarray, residues 44-93, 635 nm fluorescence (AID 1108); conditions: small-molecule microarray binding, fluorescence 635 nm; higher = more signal;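 further: E7 fragment applied at 1 µg/mL in TBST for 1 h at 4 C; score combines spot fluorescence with its signal to noise ratio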
[12] = modulators of HCV replicon luciferase signal, primary screen, HCV replication inhibitor project, Huh7 cells, luciferase reporter (AID 1109); conditions: 48 h, higher = more signal;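 further: huh7 hepatoma cells harbouring a luciferase neomycin HCV replicon reporter; luciferase luminescence as measure of HCV replicon replication; test concentration not given here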
[13] = molecular target: Left-right determination factor 2 (Homo sapiens) (UniProt O00292); test: LEFTY2 binders on small-molecule microarrays, primary screen, biochemical, small-molecule microarray, 635 nm fluorescence scan (AID 1110); conditions: LEFTY2 binding, higher = more signal
[14] = molecular target: Calmodulin-1 (Homo sapiens) (UniProt P0DP23); test: CALM1 binders on microarrays, EGTA buffer, profiling panel, biochemical, small-molecule microarray, Cy5-labelled CALM1 (AID 1111); conditions: Cy5-CALM1 binding fluorescence, higher = more signal;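 further: labelled calmodulin applied in Tris saline Tween buffer holding calcium plus EGTA and DTT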
[15] = molecular target: Calmodulin-1 (Homo sapiens) (UniProt P0DP23); test: calcium-bound CALM1 binders on microarrays, profiling panel, artefact control for SMM control-protein annotation, biochemical, small-molecule microarray, Cy5-labelled CALM1, plus calcium (AID 1112); conditions: Cy5-CALM1 binding fluorescence, higher = more signal;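 further: score merges spot fluorescence with signal to noise from triplicate slides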
[16] = small-molecule microarray binders of probe aWnt5a, primary screen, biochemical, biotinylated probe, 635/667 nm fluorescence (AID 1113); conditions: higher = more signal;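 further: score merges 667 nm fluorescence intensity with signal-to-noise per printed feature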
[17] = small-molecule microarray binders of probe aShh, primary screen, biochemical, biotinylated probe, 635/667 nm fluorescence (AID 1114); conditions: higher = more signal;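 further: probe is biotin-labelled aShh protein from a stem cell growth factor screen; measures binding of labelled protein to compounds printed on the slide; score merges feature fluorescence at 667 nm with signal-to-noise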
[18] = small-molecule microarray binders of probe aNog, primary screen, biochemical, biotinylated probe, 635/667 nm fluorescence (AID 1115); conditions: higher = more signal;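 further: probe is biotinylated aNog protein used at 0.15 µg/mL for 1 h at 4 C; z-score combines 667 nm fluorescence of each spot with its signal to noise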
[19] = molecular target: Torsin-1A-interacting protein 1 (Homo sapiens) (UniProt Q5JTV8); test: LAP1 binders from COS7 cell lysate, primary screen, small-molecule microarray, 635/667 nm fluorescence (AID 1116); conditions: COS7-hLAP1 lysate binding, 635 nm fluorescence, higher = more signal
[20] = molecular target: Alpha-bungarotoxin (Bungarus multicinctus) (UniProt P60615); test: alpha-bungarotoxin binders on microarray, profiling panel, artefact control for SMM control protein annotation, biochemical, small-molecule microarray, Alexa647 label, 635/667 nm fluorescence (AID 1117); conditions: alpha-BTX-A647 binding fluorescence, higher = more signal
Sequence of Alpha-bungarotoxin (Bungarus multicinctus) (P60615 whole entry, looked up): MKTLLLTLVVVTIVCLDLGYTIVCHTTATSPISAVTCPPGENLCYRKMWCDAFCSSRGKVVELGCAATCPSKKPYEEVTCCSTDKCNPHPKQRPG

Sequence of Left-right determination factor 2 (Homo sapiens) (O00292 whole entry, looked up): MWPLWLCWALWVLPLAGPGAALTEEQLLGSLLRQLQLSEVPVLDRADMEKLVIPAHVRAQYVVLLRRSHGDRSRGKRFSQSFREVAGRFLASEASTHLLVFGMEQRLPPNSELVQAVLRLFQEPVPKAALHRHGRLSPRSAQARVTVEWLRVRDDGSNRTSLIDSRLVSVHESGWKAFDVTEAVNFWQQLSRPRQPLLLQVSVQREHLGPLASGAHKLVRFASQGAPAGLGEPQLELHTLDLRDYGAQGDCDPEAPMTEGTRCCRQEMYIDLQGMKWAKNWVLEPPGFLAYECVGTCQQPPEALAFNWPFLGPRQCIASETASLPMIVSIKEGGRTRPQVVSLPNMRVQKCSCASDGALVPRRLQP
Sequence of Dickkopf-related protein 1 (Homo sapiens) (O94907 whole entry, looked up): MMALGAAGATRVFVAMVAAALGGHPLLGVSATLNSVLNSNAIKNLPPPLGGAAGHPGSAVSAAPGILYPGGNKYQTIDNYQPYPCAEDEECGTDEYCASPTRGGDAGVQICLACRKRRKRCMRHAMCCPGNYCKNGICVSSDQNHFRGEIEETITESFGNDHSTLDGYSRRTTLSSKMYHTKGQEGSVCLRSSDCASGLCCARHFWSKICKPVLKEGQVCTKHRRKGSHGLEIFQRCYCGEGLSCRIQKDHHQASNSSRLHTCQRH
Sequence of Follistatin-related protein 3 (Homo sapiens) (O95633 whole entry, looked up): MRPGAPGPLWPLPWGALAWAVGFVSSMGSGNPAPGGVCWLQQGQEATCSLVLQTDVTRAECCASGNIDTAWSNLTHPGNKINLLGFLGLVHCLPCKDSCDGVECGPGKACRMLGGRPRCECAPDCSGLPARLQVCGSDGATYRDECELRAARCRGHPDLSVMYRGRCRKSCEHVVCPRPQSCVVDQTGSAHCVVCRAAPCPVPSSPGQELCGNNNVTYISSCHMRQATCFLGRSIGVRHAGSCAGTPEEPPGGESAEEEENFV
Sequence of Epidermal growth factor receptor (Homo sapiens) (P00533 whole entry, looked up): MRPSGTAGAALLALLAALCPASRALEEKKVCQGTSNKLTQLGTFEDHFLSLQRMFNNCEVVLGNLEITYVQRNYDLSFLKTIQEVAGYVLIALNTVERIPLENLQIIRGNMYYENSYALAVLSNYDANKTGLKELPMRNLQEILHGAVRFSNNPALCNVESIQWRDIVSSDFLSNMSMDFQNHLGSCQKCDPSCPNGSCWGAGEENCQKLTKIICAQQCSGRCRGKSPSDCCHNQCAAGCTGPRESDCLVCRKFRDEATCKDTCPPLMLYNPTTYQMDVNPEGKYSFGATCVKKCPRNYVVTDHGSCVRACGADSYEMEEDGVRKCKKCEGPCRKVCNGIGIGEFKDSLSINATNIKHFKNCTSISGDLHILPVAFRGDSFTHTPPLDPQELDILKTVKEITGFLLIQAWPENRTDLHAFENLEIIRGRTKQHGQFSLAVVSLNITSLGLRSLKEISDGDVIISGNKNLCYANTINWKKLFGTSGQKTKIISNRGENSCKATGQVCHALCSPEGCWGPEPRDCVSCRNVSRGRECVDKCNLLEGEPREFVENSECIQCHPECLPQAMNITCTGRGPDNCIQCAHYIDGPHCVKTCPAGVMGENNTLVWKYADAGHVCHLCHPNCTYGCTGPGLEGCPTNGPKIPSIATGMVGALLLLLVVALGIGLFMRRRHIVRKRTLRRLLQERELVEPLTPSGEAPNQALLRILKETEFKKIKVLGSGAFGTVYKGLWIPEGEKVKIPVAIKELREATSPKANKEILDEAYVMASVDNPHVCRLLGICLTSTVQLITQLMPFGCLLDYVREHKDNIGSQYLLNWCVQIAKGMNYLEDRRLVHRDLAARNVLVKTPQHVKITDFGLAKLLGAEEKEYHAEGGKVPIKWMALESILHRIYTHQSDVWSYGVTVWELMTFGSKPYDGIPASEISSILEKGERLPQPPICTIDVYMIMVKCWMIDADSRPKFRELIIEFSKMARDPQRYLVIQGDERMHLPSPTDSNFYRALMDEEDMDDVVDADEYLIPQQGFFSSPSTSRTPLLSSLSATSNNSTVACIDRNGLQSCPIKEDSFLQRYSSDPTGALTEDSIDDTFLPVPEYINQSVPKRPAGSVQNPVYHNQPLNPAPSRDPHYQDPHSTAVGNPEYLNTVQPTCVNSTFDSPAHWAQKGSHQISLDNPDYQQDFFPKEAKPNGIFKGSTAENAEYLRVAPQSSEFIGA
Sequence of Fibroblast growth factor 10 (Homo sapiens) (O15520 whole entry, looked up): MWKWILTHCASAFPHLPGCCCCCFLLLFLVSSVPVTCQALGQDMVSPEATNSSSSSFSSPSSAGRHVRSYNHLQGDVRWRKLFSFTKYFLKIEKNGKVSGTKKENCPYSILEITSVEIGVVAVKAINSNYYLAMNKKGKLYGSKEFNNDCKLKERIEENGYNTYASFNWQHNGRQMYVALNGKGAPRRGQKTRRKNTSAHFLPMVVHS
Sequence of Torsin-1A-interacting protein 1 (Homo sapiens) (Q5JTV8 whole entry, looked up): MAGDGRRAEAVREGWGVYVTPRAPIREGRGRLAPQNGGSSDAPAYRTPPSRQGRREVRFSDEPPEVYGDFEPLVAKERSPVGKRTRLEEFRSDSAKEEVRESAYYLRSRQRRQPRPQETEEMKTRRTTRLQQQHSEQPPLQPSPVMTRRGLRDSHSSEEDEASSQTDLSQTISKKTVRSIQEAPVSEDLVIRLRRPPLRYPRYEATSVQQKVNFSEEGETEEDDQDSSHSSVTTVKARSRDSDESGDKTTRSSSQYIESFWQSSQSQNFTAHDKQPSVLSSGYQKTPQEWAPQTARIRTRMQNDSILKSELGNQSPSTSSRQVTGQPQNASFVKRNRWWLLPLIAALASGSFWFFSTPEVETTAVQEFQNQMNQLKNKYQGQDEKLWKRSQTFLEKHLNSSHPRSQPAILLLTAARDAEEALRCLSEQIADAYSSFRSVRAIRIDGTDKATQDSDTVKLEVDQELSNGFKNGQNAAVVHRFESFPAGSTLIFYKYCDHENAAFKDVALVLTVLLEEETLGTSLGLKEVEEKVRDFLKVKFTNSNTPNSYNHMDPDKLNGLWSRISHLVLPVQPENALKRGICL

| SMILES | composite z-score [1] | composite z-score [2] | composite z-score [3] | z-score [4] | composite z-score [5] | composite z-score [6] | composite z-score [7] | composite z-score [8] | composite z-score [9] | composite z-score [10] | composite z-score [11] | z-score [12] | composite z-score [13] | composite z-score [14] | composite z-score [15] | composite z-score [16] | composite z-score [17] | composite z-score [18] | composite z-score [19] | composite z-score [20] |
| --- | --- | --- | --- | --- | --- | --- | --- | --- | --- | --- | --- | --- | --- | --- | --- | --- | --- | --- | --- | --- |
| CC(C)[C@@H](OCc1ccccc1)[C@H](C)C=NOC[C@@H](O)COCc1ccco1 | -0.887 | -0.869 | -0.666 | -0.129 (inactive) | -0.557 | -0.279 | -1.11 | -0.94 | -1.62 | -3.73 | -0.549 | -2.38 | -1.05 | -1.71 | -1.81 | -0.204 | -0.37 | -0.577 | -1.05 | -0.0069 |
| O=C1C[C@@H](O)[C@@H](O)[C@@H]2[C@@H]3C(=O)N(C[C@@H]4CCCO4)C(=O)[C@@H]3CC[C@H]12 | 0.379 | -0.273 | -0.577 | 0.32 (inactive) | 0.508 | 0.671 | 0.531 | 0.601 | 0.542 | -0.161 | 0.265 | 0.624 | 0.903 | 0.0222 | -0.522 | -0.0478 | -0.0337 | 0.0309 | 0.224 | 0.384 |
| COCOc1ccc(Br)cc1C(=O)[C@@H]1O[C@H]1c1cccc(OC)c1 | 0.82 | -0.0616 | -0.0631 | -0.455 (inactive) | 0.152 | 0.117 | 0.284 | 0.16 | 0.219 | 0.849 | -0.392 | -3.74 | 0.377 | -0.213 | -0.187 | -0.148 | -0.136 | -0.0428 | 0.616 | 0.187 |
| CO[C@@H]1COC(=O)CC=C[C@H](C)[C@H](OC)COC(=O)[C@H](C)NC(=O)CC=C[C@H]1C | 0.657 | -0.546 | -1.31 | 0.671 (inactive) | 0.616 | 0.918 | 0.745 | 1.44 | 1.18 | 1.74 | -0.724 | 1.39 | 0.965 | -0.981 | -2.34 | -0.0145 | 0.479 | -0.368 | -0.242 | -0.592 |
| C#CCCCON=C1C[C@@H](O)[C@@H](O)[C@@H]2[C@@H]3C(=O)N(c4ccc(F)cc4F)C(=O)[C@@H]3CC[C@@H]12 | 0.191 | -0.19 | -0.71 | 0.0714 (inactive) | -0.0402 | 0.225 | 0.259 | 0.218 | 0.302 | -0.263 | 0.184 | 0.296 | 0.321 | -0.212 | -0.813 | -0.197 | -0.179 | 0.14 | 0.36 | 0.155 |
| CC(C)(C)N1C(=O)[C@H]2[C@H]3[C@H](O)[C@H](O)CC(=O)[C@H]3CC[C@H]2C1=O | 0.0159 | -0.282 | -0.674 | -0.432 (inactive) | 0.287 | 0.694 | 0.456 | 0.426 | 0.624 | -0.167 | 0.487 | -0.041 | 0.473 | 0.133 | -0.816 | 0.0267 | -0.186 | -0.0996 | 0.274 | 0.642 |
| C=CC[C@@H]1C=C[C@H](ON=C2[C@H]3CCn4c(=O)n(-c5ccccc5)c(=O)n4[C@H]3[C@H](O)[C@@H]3O[C@H]23)[C@@H](CO)O1 | 0.482 | -0.378 | -0.548 | 0.492 (inactive) | 0.51 | -0.596 | 0.55 | 0.485 | 0.536 | 0.376 | -0.268 | -3.56 | 0.402 | 0.991 | -0.0461 | -0.147 | -0.0752 | -0.534 | 0.16 | 0.744 |
| CO[C@@H]1COC(=O)[C@@H](C)COC(=O)[C@@H](C)NC(=O)CC=C[C@@H]1C | 0.155 | -0.351 | -1.08 | -2.29 (inactive) | 1.22 | 0.571 | 0.318 | 1.33 | 1.73 | 0.675 | -1.03 | -2 | 1.51 | -0.99 | -2.06 | -0.2 | -0.13 | 0.0629 | 0.638 | -0.553 |
| C=C(C)C(=O)OCC1CN2[C@@H](CC[C@@H](C)[C@@H]2c2ccc(Br)cc2)C(=O)O1 (stereo not given in full) | 0.299 | -0.201 | -0.118 | 0.411 (inactive) | 0.237 | 0.363 | -0.202 | 0.0267 | 0.147 | -0.0608 | 0.0141 | 0.159 | 0.501 | -0.15 | -0.566 | -0.199 | -0.229 | 0.184 | 0.522 | 0.499 |
| Cc1ccc(S(=O)(=O)N[C@@H]2COC(=O)[C@@H](C)COC(=O)CC=C[C@H]2C)cc1 | 0.154 | -0.324 | -0.352 | 0.00914 (inactive) | 0.424 | 0.513 | 0.545 | 0.66 | 0.56 | 0.13 | -0.534 | 0.264 | 0.449 | -0.0682 | -0.523 | -0.0222 | -0.157 | -0.0489 | 0.216 | 0.293 |
| CC(C)=CCCC(C)=CCON=C1C[C@@H](O)[C@@H](O)[C@@H]2[C@@H]3C(=O)N(C4CCCCC4)C(=O)[C@@H]3CC[C@@H]12 | 0.511 | -0.355 | -0.858 | 0.956 (inactive) | 0.368 | -0.345 | 0.859 | 0.502 | 0.996 | 1.04 | 0.0997 | -0.471 | 0.464 | -0.403 | -1.15 | -0.128 | -0.209 | -0.261 | 0.259 | -0.0585 |
| CCc1cc2c(nc1CC)CCN(CCC(C)=NO[C@@H](C)c1cn([C@H](CO)Cc3ccccc3)nn1)C2 | 0.6 | -0.102 | 0.0143 | 0.113 (inactive) | -0.122 | -0.32 | 0.253 | 0.474 | 0.436 | 1.29 | -0.296 | -2.1 | 0.483 | -0.41 | -0.555 | -0.096 | -0.147 | -0.203 | -0.11 | 0.312 |
